Shown are actives, neighbours in structure and some others; about 1% of the full set was active somewhere.
VCAM1 TNFa inh: inhibitors of TNFa-induced VCAM1 expression, primary screen, imaging, HUVEC, TNFa stimulus, immunofluorescence; HUVEC TNFa-induced VCAM-1 immunofluorescence, high-content imaging; inhibition, % at 2 µM; 95,000 compounds, 0.48% hits;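 active means inhibition above the batch mean plus 3 SD, with images confirmed as a hit by eye, cut at about 37% in these data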;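 further: 0% = TNF-stimulated DMSO wells and 100% = unstimulated control wells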
E-sel TNF inh: E-selectin induction blockers in HUVEC – imaging, immunofluorescence, high content, primary screen | HUVEC TNFa-induced E-selectin immunofluorescence | 120,000 compounds, 0.71% hits | inhibition, % at 2 µM;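 active means inhibition above the batch mean plus 3 SD, and confirmed as a hit on visual image review, cut at about 43% in these data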;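 further: 0% = TNF-stimulated DMSO wells and 100% = unstimulated control wells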
TNFa cytotox: cytotoxicity in TNFa-stimulated HUVEC, primary screen, cytotoxicity control for VCAM1 expression modulator project, imaging, Hoechst nuclei count; 93,000 compounds, 0.17% hits; AID 848, 2007; HUVEC TNFalpha-stimulated, Hoechst cell count; cell count reduction, % at 2 µM;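 active means cell count reduction exceeding the screen mean by over 5 SD, scaled to untreated wells per plate, cut at about 78% in these data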;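 further: cells counted after 24 h of TNF alpha exposure following the 1 h pretreatment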
F-actin modifier: modifiers of F-actin cytoskeleton organization, primary screen, imaging, HUVEC, phalloidin staining, high-content imaging. HUVEC TNFa F-actin phalloidin imaging. inhibition, % at 2 µM. 91,000 compounds, 0.18% hits;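 active means inhibition above the batch mean plus 3 SD and confirmed as a hit by visual image inspection, cut at about 30% in these data, passing the limit was not always enough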
* marks the source's active call; other numbers are inactive results; nt = no result shown.

SMILES	VCAM1 TNFa inh	E-sel TNF inh	TNFa cytotox	F-actin modifier
Cn1cccc1/C=C1\C(=O)NC(=O)N(CCC2=CCCCC2)C1=O	nt	76.7*	nt	nt
CCN1CCN(Cc2cc(Br)cc(OC)c2O)CC1	-1.6	1.5	-38.1	-1.6
OC(Cn1c2ccccc2c2ccccc21)C[n+]1cccc2ccccc21 (centres undefined)	31.4	-3.9	-3.0	13.6
CCc1ccc(N2C(=O)NC(=O)/C(=C/c3cccn3CCOc3ccc(C(C)CC)cc3)C2=O)cc1 (centres undefined)	nt	79.9*	nt	nt
O=c1c2ccccc2nc(-c2ccc(-c3ccccc3)cc2)n1-c1ccncc1	-12.7	-60.5	-0.4	-34.6
CCOC(=O)c1c(C)n(C(C)C)c2ccc(OC(=O)c3ccc(N4C(=O)CCC4=O)cc3)cc12	nt	-19.3	nt	nt
CC(N)Cc1c[nH]c2ccc(Cl)cc12 (centres undefined)	38.9*	-26.9	-3.6	7.8
CCCCC12CNCC(C)(CNC1)C2=O	30.1	100.0*	38.8	12.6
CN1C(=O)/C(=C/c2cccn2-c2ccc3ccccc3c2)C(=O)NC1=S	-4.9	79.0*	-8.9	7.0
Brc1ccc2[nH]cc(/C=N/N3CCCCC3)c2c1	nt	12.8	nt	nt
CN(C)CC1CSCCC1(O)c1ccccc1Cl (centres undefined)	16.0	12.4	-6.4	2.3
O=C(Nc1nc(-c2ccccc2)c(-c2ccccc2)s1)c1ccc(S(=O)(=O)N(CCCl)CCCl)cc1	nt	59.6*	nt	nt
CCOc1ccccc1N1C(=O)NC(=O)C(CCc2ccncc2)(CCc2ccncc2)C1=O	10.4	-1.3	-0.4	33.0*
c1ccc2c3c(ccc2c1)OCC1CONC31 (centres undefined)	nt	0.3	nt	nt
CN(C)CC1CSCCC1(O)c1ccc(Cl)cc1 (centres undefined)	3.8	41.8*	-12.0	-4.2
O=C1C2CCCN2C(c2cccnc2)N1c1ccc(Cl)c(Cl)c1 (centres undefined)	74.8*	-10.5	-20.6	-31.4
CCN1CCN(Cc2cc(OC)c(OC)cc2[N+](=O)[O-])CC1	14.4	100.0*	-20.1	16.2
O=C1NC(=O)N(CCC2=CCCCC2)C(=O)/C1=C\c1cccs1	nt	-65.4	nt	nt
Cc1ccsc1-c1nc(CSCC(=O)N2CCC3(CC2)OCCO3)c(C)o1	8.0	-26.1	-19.2	-4.1
COc1ccc(C(=O)C2(C)N(O)C(C)C(c3cccs3)=[N+]2[O-])cc1 (centres undefined)	-3.6	58.0*	-11.5	-38.5
CCCCCc1cc(O)c2c3c(c(=O)oc2c1)CN(C)CC3	nt	-11.7	nt	nt
CN(C)C(=O)Oc1ccc(OCc2n(C)c3ccccc3[n+]2C)cc1	nt	-2.3	nt	nt
CCN1/C(=C\C=C\C2=[N+](CC)c3ccccc3C2(C)C)C(C)(C)c2ccccc21	88.0*	-0.9	22.7	-40.3
Cc1ccc(N(C)C(=O)Oc2ccc(C(=O)c3ccc(Cl)cc3)cc2)cc1	-12.3	15.8	5.3	-16.2
CCN1CCN(S(=O)(=O)c2cnc(Cl)c(Br)c2)CC1	nt	-31.0	nt	nt
CC1CN(c2cc([N+](=O)[O-])ccc2Cl)CC(C)N1 (centres undefined)	nt	99.6*	nt	nt
O=c1[nH]c(O)c(N=Nc2ccc([N+](=O)[O-])cc2)c(=O)[nH]1	nt	9.3	nt	nt
CSc1ccccc1C(=O)C1CCCN(Cc2ccn[nH]2)C1 (centres undefined)	nt	-22.2	nt	nt
CC(=O)OC(C)(C)/C=C/C(=O)[C@](C)(O)[C@H]1[C@H](O)C[C@@]2(C)[C@@H]3CC=C4[C@H](C[C@H](O)C(=O)C4(C)C)[C@]3(C)C(=O)C[C@]12C	nt	60.3*	nt	nt
CC(c1ccccc1F)n1cc(C(=O)Nc2ccc3nc[nH]c3c2)nn1 (centres undefined)	59.9	nt	80.3*	-32.6

Screening results (PubChem BioAssay)
